In the supplement of paper PMC10477191:
± gives the standard deviation of the averaged measurements.

Test system: Drosophila ezoana antennal basiconic sensillum ab9
Assay: odor-evoked OSN spike response (post minus pre-stimulus); higher = stronger neuronal excitation
Settings: odor dilution: 10^-4
Summary of the method: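 Spike frequency was compared between 1-second windows before and after each stimulus in Auto Spike software. That change, averaged over replicate sensilla, is the response. Each stimulus was a 500 ms air pulse over filter paper carrying 10 µl of odorant at 10^−4 in mineral oil or DMSO, delivered into a humidified, charcoal-filtered 1.5 l min^−1 stream. A tungsten electrode recorded at the base of antennal basiconic sensilla of restrained adult flies, with up to 3 sensilla per fly.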

Compound	odor-evoked OSN spike response
CCOC(=O)C(C)O (stereo not drawn) [Ethyl lactate]	66.3 ± 26 spikes/s
CC(C)=CCCC(C)=CC=O (mixture of isomers) [citral]	55.8 ± 30 spikes/s
CCCCCOC(C)=O [pentyl acetate]	67.9 ± 29 spikes/s
CCCC(=O)OCc1ccccc1 [benzyl butyrate]	56.9 ± 30 spikes/s
CC(=O)C(C)O (stereo not drawn) [acetoin]	57.3 ± 30 spikes/s
CC(=O)c1ccccc1 [Acetophenone]	68.3 ± 26 spikes/s
COC(=O)c1ccccc1 [methyl benzoate]	125 ± 48 spikes/s
CCCC(=O)CC [3-hexanone]	51.3 ± 35 spikes/s
COc1ccccc1O [guaiacol]	50.8 ± 26 spikes/s
C=CC(O)CCCCC (stereo not drawn) [1-octen-3-ol]	50.6 ± 26 spikes/s
CCCOC(C)=O [propyl acetate]	60.9 ± 37 spikes/s
CC(C)OC(=O)c1ccccc1 [isopropyl benzoate]	58.6 ± 20 spikes/s
C/C=C/C(=O)OCC [Ethyl crotonate]	50.1 ± 30 spikes/s
CCOC(=O)c1ccccc1 [ethyl benzoate]	105 ± 28 spikes/s
CCOC(=O)CC(C)O (stereo not drawn) [Ethyl-3-hydroxybutyrate]	59.2 ± 23 spikes/s
CCC(=O)OCCC(C)C [Isopentyl propionate]	66.7 ± 31 spikes/s
CCCCCC(=O)OCC [ethyl hexanoate]	56.8 ± 31 spikes/s
CC(=O)OCCC(C)C [Isopentyl acetate]	56.7 ± 36 spikes/s
